Compounds with a hit are over-represented: about 2.2% of the library has one in this group of screens.
H9c2 protect = cardioprotection against H2O2-induced cell death, primary screen, uHTS, H9c2 cells, ATPLite luminescence; H9c2 cardiomyocytes, H2O2 injury protection, 2 h; protection from H2O2 cell death, % at 20 µM; 0.63% of 360,000 active;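 active = compounds giving at least 50% protection of heart cells from peroxide-induced death in the single-dose screen, raw or plate-pattern-corrected value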;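 also: 0% = DMSO wells with peroxide and 100% = DMSO wells without peroxide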
PLCb3 inh = human PLC-beta3 inhibitors, primary screen, biochemical, fluorescence; AID 720704, 2013; 0.18% of 370,000 active; inhibition, % at 12.2 µM; Purified PLC-beta3, fluorogenic substrate; in the data active = inhibition above about 11%;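 also: 0% = median of compound wells on plate and 100% = full blocker control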
FAS-TE inh = FAS thioesterase domain inhibitors, primary screen, biochemical, fluorescence intensity, uHTS | recombinant FAS-TE, OMFH fluorogenic substrate, fluorescence endpoint | inhibition, % at 15 µM | 0.67% of 360,000 active;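 active = compounds whose normalised, plate-corrected inhibition of enzyme fluorescence in the single-dose primary screen is 50% or more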;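 also: 0% = DMSO with enzyme and 100% = substrate without enzyme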
Target sequence (P49327 whole entry, looked up, the tested form may be a part): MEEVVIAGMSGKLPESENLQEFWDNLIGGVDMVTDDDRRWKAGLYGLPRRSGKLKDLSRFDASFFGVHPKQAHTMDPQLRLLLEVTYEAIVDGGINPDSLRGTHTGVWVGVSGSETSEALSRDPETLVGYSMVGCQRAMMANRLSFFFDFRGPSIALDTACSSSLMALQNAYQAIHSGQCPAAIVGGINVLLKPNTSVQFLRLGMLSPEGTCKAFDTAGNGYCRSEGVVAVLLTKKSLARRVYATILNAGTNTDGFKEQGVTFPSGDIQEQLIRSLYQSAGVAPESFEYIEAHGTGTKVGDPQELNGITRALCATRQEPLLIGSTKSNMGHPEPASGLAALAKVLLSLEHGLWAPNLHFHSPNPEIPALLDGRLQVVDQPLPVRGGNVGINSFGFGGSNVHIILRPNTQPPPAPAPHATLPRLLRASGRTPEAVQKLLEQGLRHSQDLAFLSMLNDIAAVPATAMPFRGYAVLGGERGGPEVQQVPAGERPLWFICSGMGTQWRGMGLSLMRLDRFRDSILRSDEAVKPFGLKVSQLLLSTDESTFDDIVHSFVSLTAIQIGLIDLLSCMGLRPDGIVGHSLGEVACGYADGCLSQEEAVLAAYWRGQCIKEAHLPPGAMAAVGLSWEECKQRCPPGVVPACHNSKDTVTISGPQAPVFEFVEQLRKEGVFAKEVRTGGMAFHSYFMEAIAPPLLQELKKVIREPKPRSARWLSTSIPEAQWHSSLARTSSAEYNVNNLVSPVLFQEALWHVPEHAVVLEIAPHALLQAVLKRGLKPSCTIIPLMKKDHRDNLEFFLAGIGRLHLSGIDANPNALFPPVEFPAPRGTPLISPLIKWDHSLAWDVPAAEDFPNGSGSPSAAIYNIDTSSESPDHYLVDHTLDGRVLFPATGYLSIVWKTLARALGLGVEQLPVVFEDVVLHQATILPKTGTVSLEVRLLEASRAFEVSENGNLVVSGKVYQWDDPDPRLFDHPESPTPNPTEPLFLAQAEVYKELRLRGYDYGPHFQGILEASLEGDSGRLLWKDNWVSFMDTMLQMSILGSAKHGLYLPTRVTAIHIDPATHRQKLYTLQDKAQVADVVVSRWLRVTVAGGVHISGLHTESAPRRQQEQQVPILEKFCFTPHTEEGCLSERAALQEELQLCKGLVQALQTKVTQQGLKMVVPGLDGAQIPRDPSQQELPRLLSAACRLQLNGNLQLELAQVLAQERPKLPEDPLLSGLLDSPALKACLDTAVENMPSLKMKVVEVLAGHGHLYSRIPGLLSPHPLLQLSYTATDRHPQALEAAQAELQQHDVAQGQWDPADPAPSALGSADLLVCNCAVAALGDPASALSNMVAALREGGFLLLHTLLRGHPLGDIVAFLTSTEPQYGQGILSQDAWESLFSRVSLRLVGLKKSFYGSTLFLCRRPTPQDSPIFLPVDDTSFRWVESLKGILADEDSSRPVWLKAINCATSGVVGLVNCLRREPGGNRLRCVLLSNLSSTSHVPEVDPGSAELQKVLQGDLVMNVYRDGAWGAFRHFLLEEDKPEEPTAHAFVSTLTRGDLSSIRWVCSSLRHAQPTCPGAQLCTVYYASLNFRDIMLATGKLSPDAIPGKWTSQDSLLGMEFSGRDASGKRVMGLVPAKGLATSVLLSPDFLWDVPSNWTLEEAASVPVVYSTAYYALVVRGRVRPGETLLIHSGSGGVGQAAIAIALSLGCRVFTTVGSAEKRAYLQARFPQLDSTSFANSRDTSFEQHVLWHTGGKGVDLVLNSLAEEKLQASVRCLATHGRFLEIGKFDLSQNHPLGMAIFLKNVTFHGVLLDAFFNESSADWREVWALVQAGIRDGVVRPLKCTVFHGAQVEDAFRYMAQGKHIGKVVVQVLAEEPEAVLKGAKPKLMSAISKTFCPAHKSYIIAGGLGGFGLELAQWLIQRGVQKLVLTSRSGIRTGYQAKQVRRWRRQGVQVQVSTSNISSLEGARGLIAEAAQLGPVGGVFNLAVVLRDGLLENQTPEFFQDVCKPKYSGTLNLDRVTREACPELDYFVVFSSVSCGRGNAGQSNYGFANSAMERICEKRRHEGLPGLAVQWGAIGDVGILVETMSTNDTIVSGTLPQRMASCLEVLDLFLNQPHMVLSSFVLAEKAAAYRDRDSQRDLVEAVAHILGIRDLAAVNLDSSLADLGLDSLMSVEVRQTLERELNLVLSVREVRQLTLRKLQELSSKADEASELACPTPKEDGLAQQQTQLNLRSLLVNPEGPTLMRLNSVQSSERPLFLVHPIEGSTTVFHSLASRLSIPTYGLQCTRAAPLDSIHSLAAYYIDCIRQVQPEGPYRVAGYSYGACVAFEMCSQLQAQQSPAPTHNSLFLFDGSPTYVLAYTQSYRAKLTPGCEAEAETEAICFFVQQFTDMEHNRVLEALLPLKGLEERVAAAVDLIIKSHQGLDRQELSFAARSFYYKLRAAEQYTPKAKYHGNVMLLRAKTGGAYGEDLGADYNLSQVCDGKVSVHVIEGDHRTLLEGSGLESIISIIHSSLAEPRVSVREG
PLC-gamma1 inh = PLC-gamma1 enzyme inhibitors, primary screen, biochemical, fluorescence, purified enzyme; inhibition, % at 12.2 µM; AID 720700, 2013; 1-phosphatidylinositol 4,5-bisphosphate phosphodiesterase gamma-1 (Homo sapiens), P19174; 0.84% of 370,000 active; fluorogenic substrate
PLCg1 ctr = PLC-gamma1 enzyme inhibitors, counter-screen for PLC-beta3 inhibitor project, biochemical, fluorescence. 3.1% of 3,300 active. shares compounds with PLC-gamma1 inh. inhibition, % at 12.3 µM. purified PLC-gamma1, fluorogenic substrate. AID 743258, 2014
PLCbeta3 conf = PLC-beta3 inhibitor confirmation, biochemical, fluorescence, purified enzyme; fluorogenic substrate fluorescence; 1% of 3,300 active; shares compounds with PLC-gamma1 inh; inhibition, % at 12.3 µM; in the data active = inhibition above about 11%
Numbers without * were called inactive; nt = no result shown. Rule as the data show it, unless noted: active = inhibition above about 9.5%; inactive = the rest.

SMILES	H9c2 protect	PLCb3 inh	FAS-TE inh	PLC-gamma1 inh	PLCg1 ctr	PLCbeta3 conf
CC(C)[C@@H](C)/C=C/[C@@H](C)[C@H]1CC[C@@H]2[C@]1(C)CCC1[C@]23C=C[C@]2(C[C@@H](O)CC[C@]12C)N(C(=O)Cc1ccccc1)O3 (stereo partly specified)	nt	0	nt	3	nt	nt
O=C(O)c1cccc(NC(=O)c2cc(NC(=O)c3ccccc3)cc(NC(=O)c3ccccc3)c2)c1	15	-9	0	1	nt	nt
C=CCn1c(COc2ccc(Cl)cc2)nnc1SCC(=O)c1ccccc1	nt	-1	nt	-2	nt	nt
Cc1[nH]nc(Nc2ccc(C(C)C)cc2)c1[N+](=O)[O-]	-13	-4	6	11*	-3	-2
CSc1ccc(-c2cnc(N3CCC(C(N)=O)CC3)s2)cc1	nt	-4	nt	-1	nt	nt
Cc1ccccc1C(=O)N(C)[C@H]1C[C@H]2c3[nH]c4c(-c5ccccc5)cccc4c3CCN2C[C@H]1[C@H](C)O	nt	-183	nt	-146	nt	nt
CCNC(=O)C1(C)CCN1C(=O)CCc1cccc(Cl)c1 (stereo unspecified)	0	8	-7	14*	-8	-4
Cc1ccc(CSc2ccc(S(=O)(=O)N3CCOCC3)cn2)cc1	-2	-4	5	0	nt	nt
COc1ccc(NC(=O)CC2C(=O)N(C)C(=S)N2Cc2ccncc2)cc1 (stereo unspecified)	-1	0	-1	10*	-6	-6
COCC(C)n1c(C)cc(C(=O)COC(=O)c2nc3nc(C)cc(C)n3n2)c1C (stereo unspecified)	2	-2	-13	-3	nt	nt
COc1ccc(-c2cc(CNC(=O)CN3CCN(C)CC3)on2)cc1	-2	-369	-7	9.5*	-7	-2
NC(Cc1ccc(F)cc1)c1csc(Nc2ccc(S(N)(=O)=O)cc2)n1 (stereo unspecified)	-1	-8	-5	-4	nt	nt
C[C@@H]1CN([C@@H](C)CO)C(=O)c2cc(Br)cnc2O[C@@H]1CN(C)Cc1ccccn1	nt	-3	nt	1	nt	nt
Cc1ccc(-c2n[nH]c(=S)c3ccccc23)cc1S(=O)(=O)NCC1CCCO1 (stereo unspecified)	12	-7	7	1	nt	nt
CCC(=O)N(Cc1ccco1)Cc1cc2cccc(C)c2n2nnnc12	5	0	-7	2	nt	nt
Cc1cc(NC(=O)CN2CCN(C/C=C/c3ccccc3)CC2)c([N+](=O)[O-])cc1C	-1	0	-2	9.5*	-3	-3
Cc1cc(NC(=O)c2ccccc2)ncc1NC(=O)c1cccs1	-1	16*	-7	-2	-8	9
COCC(=O)N1CCC(Oc2ccc(C(=O)N3C[C@@H](C)O[C@@H](C)C3)cc2)CC1	2	-6	-4	1	nt	nt
COC(=O)c1cc(COC(=O)c2nc3nc(C)cc(C)n3n2)oc1C	8	12*	-4	9	1	3
COc1cccc(C(=O)N[C@H](C(=O)N2CCC[C@H]2C(=O)NCCc2ccccc2Cl)c2ccccc2)c1	nt	4	nt	0	nt	nt
COc1ccc(S(=O)(=O)N2CCN(CCOc3ccccc3Cl)CC2)cc1OC	-18	-5	12	1	nt	nt
CC1Cn2c(Cc3ccccc3)nnc2S1 (stereo unspecified)	6	14*	1	8	-1	3
Cc1cc(C)cc(N(CC(=O)Nc2cc(C)ccc2C)S(=O)(=O)c2c(C)[nH]c(=O)[nH]c2=O)c1	0	-8	-6	10*	-4	-5
Cc1cccc(C(C#N)c2nc3ccccc3nc2C(F)(F)F)c1 (stereo unspecified)	-22	5	14	9.8*	1	-2
CC(C)(C)C1CCN2CCCC(c3ccc([N+](=O)[O-])cc3)(C1)C21OCCO1 (stereo unspecified)	nt	2	17	0	nt	nt
SMILES	H9c2 protect	PLCb3 inh	FAS-TE inh	PLC-gamma1 inh	PLCg1 ctr	PLCbeta3 conf
C[C@H]1c2cccc(O)c2C(O)=C2C(=O)[C@]3(O)C(O)=C(C(N)=O)C(=O)[C@@H](N(C)C)[C@@H]3[C@@H](O)[C@@H]21	4	nt	0	nt	nt	nt
CC(C)CCNC(=O)C(c1ccncc1)N(C(=O)Cn1nnc(-c2ccc(F)cc2)n1)c1ccccc1F (stereo unspecified)	6	3	4	10*	-3	0
CC(C)C(C)NC(=O)COC(=O)C1CCN(S(=O)(=O)c2ccc3c(c2)OCCO3)CC1 (stereo unspecified)	1	-2	-7	11*	-6	-1
CC(C)CN1CC(C)C(=O)N(c2ccccc2)C1=O (stereo unspecified)	0	10	-6	4	nt	nt
COc1ccc(-n2c(C)nn(C)c2=O)cc1	5	8	-7	9.9*	-9	-2
COc1ccc(-c2nc(C3CCCCC3)c3cc(OC)ccc3n2)cc1	-9	2	35	-1	nt	nt
O=C(Nc1nnc([C@H]2C[C@H](O)[C@@H](CO)O2)s1)NC(c1ccccc1)c1ccccc1	0	3	0	12*	-8	-4
COc1cc(C(=O)NCCN2C(=O)S/C(=C\c3cccs3)C2=O)cc(OC)c1OC	22	1	20	10*	1	2
O=C(NCC1CCCO1)C1CCN(S(=O)(=O)c2cc(Cl)ccc2Cl)CC1 (stereo unspecified)	-12	4	-5	12*	0	3
Cc1ccc(NC(=O)c2ccc(-n3cccn3)c([N+](=O)[O-])c2)cc1	-4	0	12	-3	nt	nt
Cc1sc2ccccc2c1CNC[C@H]1O[C@@H](n2ccc(N)nc2=O)[C@H](O)[C@@H]1O	-3	1	-9	5	nt	nt
FC(F)(F)c1cc(CCN2CCNC[C@@H]2c2ccccc2)cc(C(F)(F)F)c1	-10	-5	-59	-4	nt	nt
O=C(NCC1CCCO1)c1nnc(Cc2ccc(F)cc2)o1 (stereo unspecified)	8	7	-4	11*	-9	-5
COc1ccc(S[C@]2(C(=O)N3CCOCC3)CC(=O)N(c3ccc(C#N)cc3)[C@@H]2c2ccc(OC)cc2)cc1	nt	2	nt	1	nt	nt
CN1/C(=C/C(=O)C2CCC2)Sc2ccccc21	3	10	-2	11*	0	2
CC1=NN(c2ccc(C)cc2C)C(=O)C1C(c1ccccc1O)C1C(=O)N(c2ccc(C)cc2C)N=C1C (stereo unspecified)	1	6	-10	13*	-7	-4
COc1cc(CN2CCC(C)CC2)ccc1OCc1ccccc1	-1	-2	-9	15*	5	4
O=C1N2CCc3ccccc3C2CS(=O)(=O)N1Cc1ccc(F)cc1 (stereo unspecified)	nt	0	nt	1	nt	nt
C=CCn1c(SCCN2C(=O)c3ccccc3C2=O)nc2scc(-c3ccc(F)cc3)c2c1=O	-9	6	-8	13*	-4	-2
CC[C@H](NC(=O)[C@@H](Cc1ccccc1)NC(=O)[C@H]1O[C@@H](n2ccc(=O)[nH]c2=O)[C@H](O)[C@@H]1O)c1ccccc1	nt	4	nt	4	nt	nt

Compound activity as filed in PubChem BioAssay.
